Assay results taken from PubChem BioAssay (EPA / NIEHS).
“And” between values parts separate entries of the source, which are not always exact repeats. Equal values may be shown once. Results filed as inconclusive are left out. The source made the active and inactive calls. The calls were made as follows, unless noted: active = hit-call score of the fitted dose curve at least 0.9, where 1 is the maximum; inactive = score below 0.9.

Columns and labels:
[1] = ACEA_ER_80hr: ACEA Biosciences xCELLigence Real-Time Cell Analysis on Estrogen Receptor Agonism for Proliferation (AID 2282667; active = hit-call score of the fitted dose curve at least 0.9, where 1 is the maximum); conditions: T47D proliferation, impedance (xCELLigence), 80 h
In short: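 T-47D cells monitored by electrical impedance (xCELLigence) with compound present throughout; 80 h timepoint, positive-direction fitting versus DMSO. Eight-point 1:4 dilutions from 100 uM final, duplicate plates.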

[2] = ATG_CRE_CIS: Attagene CIS-FACTORIAL HepG2 Assay for human cAMP Responsive Element (CRE) binding protein 3 (AID 2282926); conditions: HepG2 CRE cis-reporter, Attagene multiplexed mRNA; actives raise or lower the signal
In short: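 Induced reporter mRNA from a CRE cis element, measured in HepG2 among many multiplexed units at 24 h. Detection used RT-PCR plus capillary electrophoresis of fluorescent fragments; DMSO served as negative control.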

[3] = biological target: CCAAT/enhancer-binding protein beta (Homo sapiens) (UniProt P17676); assay: ATG_C_EBP_CIS: Attagene CIS-FACTORIAL HepG2 Assay for human CCAAT/Enhancer Binding Protein (C/EBP) beta (AID 2282927); conditions: HepG2 Attagene cis-factorial transcription factor reporter; actives raise or lower the signal
CCAAT/enhancer-binding protein beta (Homo sapiens), sequence (P17676 whole entry, looked up): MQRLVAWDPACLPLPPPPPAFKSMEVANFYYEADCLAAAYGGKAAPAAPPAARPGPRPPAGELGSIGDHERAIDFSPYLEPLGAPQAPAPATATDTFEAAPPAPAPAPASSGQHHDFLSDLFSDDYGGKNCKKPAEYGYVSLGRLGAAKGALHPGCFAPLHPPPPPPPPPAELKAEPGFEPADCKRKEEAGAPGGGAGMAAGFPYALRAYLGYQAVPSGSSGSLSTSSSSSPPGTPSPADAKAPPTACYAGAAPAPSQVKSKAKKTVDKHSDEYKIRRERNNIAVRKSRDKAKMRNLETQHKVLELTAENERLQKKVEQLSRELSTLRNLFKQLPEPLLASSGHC
In short: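 Following a 24 h incubation with test chemical, transfected HepG2 cells yielded RNA whose reporter transcripts were quantified by RT-PCR and fluorescent capillary electrophoresis, with DMSO serving as baseline for bidirectional fitting.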

[4] = ATG_CMV_CIS: Attagene CIS-FACTORIAL HepG2 Assay for human CMV (Internal Marker) (AID 2282928); conditions: HepG2 CMV promoter reporter, transcription factor profiling; actives raise or lower the signal;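 also: endpoint acts as a background internal control marker rather than a target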
In short: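 Bidirectional fits against DMSO are applied to reporter mRNA, read by RT-PCR with capillary electrophoresis, from HepG2 cells exposed 24 h. The endpoint serves as an internal CMV background marker within the cis-factorial reporter panel.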

[5] = ATG_DR4_LXR_CIS: Attagene CIS-FACTORIAL HepG2 Assay for human Liver X Receptor (LXR), DR4 submotif (AID 2282929); conditions: HepG2 Attagene DR4 cis-reporter, mRNA transcription; actives raise or lower the signal
In short: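 HepG2 cells transiently transfected with cis-promoter-driven multiplexed reporter units (DR4 element) were dosed for 24 h. Reporter mRNA was quantified by RT-PCR, fluorescent primer extension, HpaI digestion and capillary electrophoresis; bidirectional fitting versus DMSO baseline.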

[6] = ATG_AP_1_CIS: Attagene CIS-FACTORIAL HepG2 Assay for human Activator Protein 1 (AP-1) (AID 2282931); conditions: HepG2 Attagene cis-factorial AP-1 reporter mRNA; actives raise or lower the signal
In short: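 HepG2 cells transiently transfected with cis-element-driven multiplex reporter units; 24 h compound exposure. Reporter mRNA quantified by RT-PCR, FAM-labelled fragments resolved by capillary electrophoresis; bidirectional fit versus DMSO baseline.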

[7] = ATG_AP_2_CIS: Attagene CIS-FACTORIAL HepG2 Assay for human Activator Protein 2 (AP-2) (AID 2282932); conditions: HepG2 AP-2 cis-reporter, Attagene transcription factor profiling; actives raise or lower the signal
In short: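 Assay in transfected HepG2 with promoter-regulated reporters, 24 h incubation after dosing. Signal is reporter mRNA fluorescence (RT-PCR, capillary electrophoresis), analysed for both increases and decreases relative to DMSO controls.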

[8] = ATG_BRE_CIS: Attagene CIS-FACTORIAL HepG2 Assay for human Bone Morphogenetic Protein (BMP) Response Element (BRE) (AID 2282933); conditions: HepG2 BMP response element reporter, Attagene transcription factor profiling; actives raise or lower the signal
In short: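 Endogenous transcription factor activity at a BMP response element was monitored in transfected HepG2 cells 24 h after dosing. Fluorescent RT-PCR products were resolved by capillary electrophoresis, and activity was fitted in both directions versus DMSO.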

[9] = biological target: Retinoic acid receptor alpha (Homo sapiens) (UniProt P10276); assay: ATG_DR5_RAR_CIS: Attagene CIS-FACTORIAL HepG2 Assay for human Retinoic Acid Receptor Alpha (RARE), DR5 submotif (AID 2282934); conditions: HepG2 Attagene cis-factorial RARE DR5 reporter, mRNA; actives raise or lower the signal;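 as to AC50: reporter responds to endogenous RAR alpha beta and gamma in HepG2 not RARA alone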
Retinoic acid receptor alpha (Homo sapiens), sequence (P10276 whole entry, looked up): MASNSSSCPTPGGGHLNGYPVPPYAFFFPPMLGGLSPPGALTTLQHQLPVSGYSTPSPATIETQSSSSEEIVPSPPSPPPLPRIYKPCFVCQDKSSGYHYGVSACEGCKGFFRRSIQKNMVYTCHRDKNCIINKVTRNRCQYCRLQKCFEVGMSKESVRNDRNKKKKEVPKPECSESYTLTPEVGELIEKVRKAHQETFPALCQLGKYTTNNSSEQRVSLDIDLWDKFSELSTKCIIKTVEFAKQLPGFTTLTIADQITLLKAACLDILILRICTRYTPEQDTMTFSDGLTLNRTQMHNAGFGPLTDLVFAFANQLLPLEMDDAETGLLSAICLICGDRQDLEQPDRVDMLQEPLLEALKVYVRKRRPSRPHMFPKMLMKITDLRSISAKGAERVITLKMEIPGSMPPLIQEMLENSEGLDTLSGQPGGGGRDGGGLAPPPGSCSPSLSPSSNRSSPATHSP
In short: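 Endpoint fitted in both directions relative to DMSO as negative control. It reflects DR5 cis-element reporter mRNA induction in transiently transfected HepG2 cells, measured 24 h after dosing through RT-PCR and fluorescent capillary electrophoresis.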

[10] = biological target: Aryl hydrocarbon receptor (Homo sapiens) (UniProt P35869); assay: ATG_Ahr_CIS: Attagene CIS-FACTORIAL HepG2 Assay for human Aryl Hydrocarbon Receptor (Ahr) (AID 2282930); conditions: HepG2 AhR cis-factorial reporter transcription; actives raise or lower the signal
Aryl hydrocarbon receptor (Homo sapiens), sequence (P35869 whole entry, looked up): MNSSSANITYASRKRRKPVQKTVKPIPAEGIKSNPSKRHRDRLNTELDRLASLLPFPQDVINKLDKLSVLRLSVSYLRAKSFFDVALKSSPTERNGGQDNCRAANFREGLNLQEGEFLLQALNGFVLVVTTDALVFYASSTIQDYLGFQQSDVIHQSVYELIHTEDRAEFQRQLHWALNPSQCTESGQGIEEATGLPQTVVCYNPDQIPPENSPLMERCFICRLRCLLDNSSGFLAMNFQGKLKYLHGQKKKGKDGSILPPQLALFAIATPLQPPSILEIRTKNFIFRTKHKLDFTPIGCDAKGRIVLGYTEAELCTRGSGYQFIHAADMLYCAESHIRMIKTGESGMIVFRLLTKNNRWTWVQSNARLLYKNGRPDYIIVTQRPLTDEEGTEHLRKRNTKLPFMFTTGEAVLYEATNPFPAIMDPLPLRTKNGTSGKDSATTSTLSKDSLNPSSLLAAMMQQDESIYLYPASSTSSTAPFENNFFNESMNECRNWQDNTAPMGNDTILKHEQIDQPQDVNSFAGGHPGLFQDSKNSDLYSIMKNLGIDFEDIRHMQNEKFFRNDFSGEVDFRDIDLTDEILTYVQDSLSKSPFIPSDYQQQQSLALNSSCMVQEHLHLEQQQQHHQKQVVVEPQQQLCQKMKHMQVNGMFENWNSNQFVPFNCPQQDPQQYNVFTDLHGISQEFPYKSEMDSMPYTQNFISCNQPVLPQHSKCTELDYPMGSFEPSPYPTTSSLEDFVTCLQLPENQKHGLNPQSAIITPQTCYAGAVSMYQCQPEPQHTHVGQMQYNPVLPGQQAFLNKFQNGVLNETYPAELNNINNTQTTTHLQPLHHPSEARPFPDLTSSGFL
In short: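 Values derive from bidirectional fitting against DMSO negative control. Underlying signal: cis-element reporter mRNA in transiently transfected HepG2, harvested 24 h post-dose and measured by RT-PCR plus capillary electrophoresis.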

Structure (SMILES) | outcome [1] | outcome [2] | outcome [3] | outcome [4] | outcome [5] | outcome [6] | outcome [7] | outcome [8] | outcome [9] | AC50 [1] | outcome [10] | AC50 [4] | AC50 [10] | AC50 [6] | AC50 [9] | AC50 [5]
FC(F)(F)C(F)(F)C(F)(F)C(F)(F)C(F)(F)C(F)(F)CC1CO1 (stereo not given) | inactive | inactive | inactive | inactive | inactive | inactive | inactive | inactive | inactive | – | – | – | – | – | – | –
CN(C)Cc1ccccc1O | – | inactive | inactive | inactive | inactive | – | inactive | inactive | inactive | 4.58 µM (active) | – | – | – | – | – | –
O=C(O)C(F)(F)C(F)(F)OC(F)(F)F | inactive | inactive | inactive | inactive | inactive | – | inactive | inactive | inactive | – | inactive | – | – | – | – | –
O=C(O)C=C(C(F)(F)F)C(F)(F)F | inactive | inactive | inactive | inactive | inactive | inactive | inactive | inactive | inactive | – | inactive | – | – | – | – | –
Cc1cc(C)cc(O)c1 | inactive | inactive | inactive | inactive | inactive | inactive | inactive | inactive | inactive | – | – | – | – | – | – | –
OCC(F)(F)C(F)(F)C(F)(F)C(F)F | inactive | inactive | inactive | inactive | inactive | inactive | inactive | inactive | inactive | – | inactive | – | – | – | – | –
COC(OC(C)=O)c1ccccc1 (stereo not given) | inactive | inactive | inactive | inactive | inactive | inactive | inactive | inactive | inactive | – | inactive | – | – | – | – | –
O=C(O)C(F)(F)C(F)(F)C(F)(F)C(F)(F)C(F)(F)C(F)(F)C(F)(F)C(F)(F)C(F)(F)C(F)(F)C(F)(F)C(F)(F)C(F)(F)F | inactive | inactive | inactive | inactive | inactive | – | inactive | inactive | inactive | – | inactive | – | – | – | – | –
CCCCOCCOCCOC(=O)CCCCC(=O)OCCOCCOCCCC | inactive | inactive | inactive | inactive | inactive | inactive | inactive | inactive | inactive | – | inactive | – | – | – | – | –
FC(F)(F)C(F)(F)C(F)(F)C(F)(F)C(F)(F)CCI | inactive | inactive | inactive | – | inactive | – | inactive | inactive | inactive | – | – | 97.7 µM (active) | 32.1 µM (active) | 59.9 µM (active) | – | –
CC(C)(C)C(=O)CC(=O)C(F)(F)C(F)(F)C(F)(F)F | inactive | inactive | inactive | inactive | inactive | inactive | inactive | inactive | inactive | – | inactive | – | – | – | – | –
C=CC(F)(F)C(F)(F)C(F)(F)C(F)(F)C(F)(F)C(F)(F)C(F)(F)C(F)(F)F | inactive | inactive | inactive | inactive | inactive | inactive | inactive | inactive | inactive | – | inactive | – | – | – | – | –
Nc1ccc(S(=O)(=O)Nc2nccs2)cc1 | inactive | inactive | – | inactive | inactive | inactive | inactive | inactive | inactive | – | inactive | – | – | – | – | –
OCC(F)(F)C(F)(F)C(F)(F)F | inactive | – | inactive | inactive | inactive | inactive | inactive | inactive | inactive | – | inactive | – | – | – | – | –
Cc1ccc(S(=O)(=O)NCl)cc1 | inactive | inactive | – | inactive | inactive | inactive | inactive | inactive | – | – | – | – | 66.9 µM (active) and 61.9 µM (active) | – | – | –
C=C(C)C(=O)OCCC(F)(F)C(F)(F)C(F)(F)C(F)(F)C(F)(C(F)(F)F)C(F)(F)F | inactive | inactive | – | inactive | inactive | – | inactive | inactive | inactive | – | inactive | – | – | – | – | –
Nc1ccc([N+](=O)[O-])cc1O | inactive | inactive | inactive | inactive | inactive | – | inactive | inactive | inactive | – | – | – | – | – | – | –
CCCCCCCOC(=O)c1ccccc1C(=O)OCCCCCCC | inactive | inactive | – | inactive | inactive | – | inactive | inactive | inactive | – | inactive | – | – | – | – | –
FC(F)(F)C(F)(F)C(F)(F)C(F)(F)C(F)(F)C(F)(F)C(F)(F)C(F)(F)CCS | inactive | inactive | – | inactive | inactive | inactive | inactive | inactive | inactive | – | inactive | – | – | – | – | –
O=C(O)C(F)(OC(F)(F)C(F)(OC(F)(F)C(F)(F)C(F)(F)F)C(F)(F)F)C(F)(F)F (stereo not given) | inactive | inactive | – | inactive | inactive | inactive | inactive | inactive | inactive | – | inactive | – | – | – | – | –
CC(C)=CCCC(C)CCOC(=O)C(C)C (stereo not given) | inactive | inactive | – | inactive | inactive | – | inactive | inactive | inactive | – | inactive | – | – | – | – | –
C=CC(=O)OCC(F)(F)C(F)(F)C(F)(F)C(F)(F)C(F)(F)C(F)(F)C(F)(F)F | inactive | inactive | – | inactive | inactive | inactive | inactive | inactive | – | – | – | – | – | – | 12.1 µM (active) | –
CCc1c(Br)c(Br)c(Br)c(Br)c1Br | inactive | inactive | – | inactive | inactive | – | inactive | inactive | – | – | inactive | – | – | – | 16.4 µM (active) | –
CCc1ccc(C(c2ccc(CC)cc2)C(Cl)Cl)cc1 | inactive | – | inactive | – | – | – | inactive | inactive | inactive | – | inactive | 100 µM (active) | – | 66.5 µM (active) | – | 51 µM (active)
